# Only some compounds are listed: those with a hit (about 19% of all), similar ones and a draw of the others.
# IL1B secr inh = qHTS for Inhibitors of Inflammasome Signaling: IL-1-beta AlphaLISA Primary Screen | THP-1 LPS/ATP IL-1B secretion, AlphaLISA, 16 h; stronger effect = lower value | activity change, % at 57.5 µM | AID 743279, 2014 | actives 4.7% (n = 360,000); in the data active = activity change below about -50%; inconclusive = mostly about -30% to -49%
#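 Secreted IL-1B measured by AlphaLISA bead assay after 16 h compound exposure of THP-1 cells; compounds (final up to 57.5 uM) added 1 h before LPS (250 ng/mL) and ATP (1.25 mM) stimulation; lower signal means less secretion.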
# HT1080-NT tox = qHTS for induction of synthetic lethality in tumor cells producing 2HG: qHTS for the HT-1080-NT fibrosarcoma cell line; HT-1080-NT fibrosarcoma viability, CellTiter-Glo ATP luminescence, 48 h; Potency, µM (top dose mostly 46.1 µM), for the others: at the top dose activity, negative = less viability, most hits filed as cytotoxic; actives 1.6% (n = 360,000); AID 686970, 2013;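 also: NT is the 2HG producing partner of a matched IDH1 knockdown line; potency is read from the fitted curve at half-maximal effect; 0% = DMSO-treated cells and -100% = media-only wells without cells; nearly all actives have a fitted effect of over 55% in size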
#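 Fibrosarcoma NT cells, 750 per well in 5% FBS RPMI, were exposed to compound for 48 hours. Viability: CellTiter-Glo luminescence.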
# TDP1 cell noCPT = qHTS for Inhibitors of human tyrosyl-DNA phosphodiesterase 1 (TDP1): qHTS in cells in absence of CPT; AID 686978, 2013; actives 15% (n = 420,000); DT40 Tdp1-/- hTDP1 cells, no CPT, ATP luminescence, 48 h; Potency, µM (top dose mostly 46.2 µM), inactives show at the highest dose activity change, negative = growth inhibition, actives largely listed as inhibitors; also: potency is read from the fitted curve at half-maximal effect; nearly all actives have a fitted effect of over 55% in size
#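 Seeded 400 DT40-hTDP1 cells/well (vehicle DMSO, no 20 nM CPT); pinned compounds; ≥48 hr at 37 °C; CellTiter-Glo luminescence as viability measure.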
# HT1080 IDH1KD tx = qHTS for induction of synthetic lethality in tumor cells producing 2HG: qHTS for the HT-1080-IDH1KD cell line; actives 2% (n = 360,000); Potency, µM (highest dose often 46.1 µM), inactives show at the top dose activity, negative = toxicity, usual class: cytotoxic; HT-1080 IDH1 knockdown viability, ATP luminescence, 48 h;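 also: potency is read from the fitted curve at half-maximal effect; 0% = DMSO wells and -100% = cell-free medium wells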
#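 Cytotoxicity counter-line: IDH1KD HT-1080, 48 h, CellTiter-Glo. Curves classed by r2, magnitude and activity.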
# TDP1 cell CPT = qHTS for Inhibitors of human tyrosyl-DNA phosphodiesterase 1 (TDP1): qHTS in cells in presence of CPT | Potency, µM (titrated, usually from 46.2 µM), for the others: at the top dose activity change, negative = growth inhibition, actives largely listed as inhibitors | chicken DT40 Tdp1-/-;hTDP1 cells + 20 nM CPT, ATP luminescence, 48 h | actives 12% (n = 420,000) | AID 686979, 2013; also: potency is read from the fitted curve at half-maximal effect; nearly all actives have a fitted effect of over 55% in size
#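 Chicken DT40 Tdp1-/- cells stably complemented with human TDP1 were seeded at 400 cells/well in medium containing 20 nM camptothecin, exposed to pin-transferred compounds, and grown at 37 °C for at least 48 hr. Viability was read as ATP luminescence.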
# ELG1 repair inh = qHTS screen for small molecules that inhibit ELG1-dependent DNA repair in human embryonic kidney (HEK293T) cells expressing luciferase-tagged ELG1; HEK293T ELG1-luciferase reporter, luminescence, 16 h; DNA damage induced by 5-fluorouridine; Potency, µM (series often up to 46.1 µM), without a hit: at the highest dose activity change, negative = inhibition, most hits filed as inhibitors; actives 2.3% (n = 330,000); AID 504467, 2011; also: potency is read from the fitted curve at half-maximal effect; nearly all actives have a fitted effect of over 55% in size
#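 HEK293T cells expressing luciferase-tagged ELG1 (2,000/well) received 5-Fluorouridine plus compound or DMSO for 16 hr at 37 °C. Luciferase was read by ONE-Glo luminescence after 30 min at room temperature.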
# * = called active by the depositor; u = inconclusive; x = no result given. Unless noted, calls follow the shape of the dose curve; as a rule, active = well fitted curve in the direction sought with a large enough effect; inconclusive = small, poorly fitted or top-dose-only effect, or another doubt; inactive = no such curve, though single readings can be large; an effect the other way counts as inactive or inconclusive. Unless noted, % is scaled to controls: 0 for no effect and ±100 for the full control effect.
SMILES,IL1B secr inh,HT1080-NT tox,TDP1 cell noCPT,HT1080 IDH1KD tx,TDP1 cell CPT,ELG1 repair inh
CCn1c(C(=O)N2CCC(C(=O)NCc3ccc4c(c3)OCO4)CC2)cc2sccc21,0,-26%,15µM*,-2%,23µM*,7.3µM*
Cc1cccc(C2CC(=O)Nc3cc4c(cc32)OCO4)c1 (stereo unspecified),x,x,21µM*,x,u,x
CC(=O)c1ccc2c(c1)OCCOCCOc1ccccc1OCCOCCO2,-15,-15%,23µM*,-4%,18µM*,0%
Cc1cc(N/N=C/c2ccc(O)c(C)c2O)nc(-c2ccccc2O)n1,-98*,u,9.2µM*,u,13µM*,2.9µM*
CCCn1c(N)c(C(=O)CSc2nc(C)cs2)c(=O)[nH]c1=O,-11,2%,15µM*,-1%,u,-23%
COC(=O)/C(=C\Nc1ccc(Cl)cc1Cl)NC(=O)c1ccc(Cl)cc1Cl,u,u,u,u,21µM*,x
CC1CN(C(=O)Nc2ccc(C(=O)NCc3cccc(F)c3)cc2)c2ccccc2S1 (stereo unspecified),x,x,18µM*,x,u,x
C=CCn1c(CCC(=O)O)ccc1-c1ccccc1,-77*,0%,u,-5%,-9%,-2%
CCn1c(=O)c2c(nc(SCC(=O)NC3CCCC3)n2C)n(C)c1=O,7,-2%,-1%,8%,u,-7%
CCC(C)Sc1ccc(-c2nc3ccccn3c2NCc2ccccc2)cc1OC (stereo unspecified),-74*,u,u,u,u,u
CCOc1ccc(CN(C)C(=O)CCl)cc1,-102*,u,2.9µM*,u,2.9µM*,4%
CCN(CCNC(=O)C1CCCN(S(=O)(=O)CC)C1)c1ccccc1 (stereo unspecified),-14,17%,-2%,-13%,-2%,5%
CC(=O)NC(c1ccc(F)c(F)c1)c1nc(-c2ccc(C)c(C)c2)cs1 (stereo unspecified),-25,12%,u,6%,u,x
Cc1ccccc1OCC(=O)N/N=C/c1cccc(Oc2ccc([N+](=O)[O-])cc2[N+](=O)[O-])c1,-96*,-3%,21µM*,-21%,15µM*,u
O=C(CN1C(=O)COc2ccc(S(=O)(=O)N3CCOCC3)cc21)NCc1ccco1,4,12%,-4%,1%,9%,-2%
COc1ccc(CN(C)Cc2c(O)ccc3cc(Br)ccc23)cc1OC,-25,-21%,u,-10%,-28%,14%
COC(=O)c1cn(NC(=O)c2ccccc2[N+](=O)[O-])c(=O)c2ccccc12,-11,-7%,u,-7%,23%,-2%
CCc1c(C)nc2ncnn2c1N1CCC(C(=O)N2CCN(c3ccc(F)cc3)CC2)CC1,-13,-2%,15µM*,11%,16µM*,23µM*
C(=N\c1nc2ccccc2n1CCN1CCOCC1)/c1cccs1,13,10%,-4%,7%,9%,1%
COc1ccc(-n2nc(C(=O)NCCCN3CCCC3=O)c3c4ccccc4n(C)c3c2=O)cc1Cl,10,-2%,-23%,-2%,-13%,u
COc1cc(NC(=O)c2ccc(N)nc2)cc(C(=O)Nc2cccc(C(F)(F)F)c2)c1,-11,-7%,16µM*,-14%,u,u
Cc1ccc(C23CC4CC(CC(C(N)=O)(C4)C2)C3)cc1,10,-1%,-3%,0%,15%,16%
CCOC(=O)CSc1nc(-c2ccccc2)cc(C(F)(F)F)c1C#N,x,x,-11%,x,-10%,x
CC(=O)Nc1ccc2c(c1)N(C(C)=O)c1ccccc1CC2,-5,5%,-1%,7%,10%,21µM*
CCCn1c(=O)sc2cc(NC(=O)c3ccccc3Cl)ccc21,x,x,u,x,21µM*,x
SMILES,IL1B secr inh,HT1080-NT tox,TDP1 cell noCPT,HT1080 IDH1KD tx,TDP1 cell CPT,ELG1 repair inh
c1ccc(-c2nc(NCCCn3ccnc3)c3ccccc3n2)cc1,-73*,-6%,-18%,-11%,1%,u
O=C(Nc1cccc(NC(=O)c2ccc3c(c2)OCO3)c1)c1ccccc1,-22,-1%,-28%,-22%,5%,u
Cc1ccc(C(C(=O)NC2CCCC2)N(CCCO)C(=O)Cn2nnc(-c3ccc(C)o3)n2)cc1 (stereo unspecified),-25,0%,-26%,7%,-15%,5%
Cc1ccc(C(=O)C(C)OC(=O)CN2C(=O)NC3(CCCC3)C2=O)cc1 (stereo unspecified),-7,7%,-4%,0%,-9%,0%
COc1cc(CCN2C(=O)c3cccc4cccc(c34)C2=O)c(S(=O)(=O)NCCCO)cc1OC,8,7%,u,7%,u,5.8µM*
O=C(CNC1CCCCC1)N1CCc2ccccc2C1,6,3%,-17%,-3%,2%,14%
CCCCN1CC(C)(C)Oc2cccc(F)c2S1(=O)=O,-2,4%,-25%,4%,-13%,x
CC1(C)SC2C(NC(=O)C(NC(=O)N3CCNC3=O)c3ccccc3)C(=O)N2C1C(=O)O (stereo unspecified),x,x,-1%,x,5%,x
CCc1ccc(NC(=O)C2CCC(CNS(=O)(=O)c3ccc4c(c3)CC(C)N4C(C)=O)CC2)cc1 (stereo unspecified),x,x,7.3µM*,x,21µM*,x
O=C(COC(=O)c1cc2ccccc2oc1=O)Nc1ccc(F)cc1F,7,16%,17%,14%,1%,u
CCNC(=O)c1ccc2nc(CCc3ccccc3)oc2c1,x,x,-19%,x,-23%,x
CCc1c(C)nc2c(-c3ccccc3)c(C)[nH]n2c1=O,3,-16%,-24%,-16%,-28%,-13%
COc1ccc(OC)c(CCNC(=O)c2ccc3c(c2)c(C)c(C)n3Cc2ccccc2)c1,x,x,u,x,16µM*,x

# Source: PubChem (National Center for Advancing Translational Sciences (NCATS))
